Experimental findings from article PMC10668032, “Altered binding affinity of SIX1-Q177R correlates with enhanced WNT5A and WNT pathway effector expression in Wilms tumor” are described below.

Whole data set: some 33,000 sequences, median “e-score” near -0.053, cut for the highest 2% near 0.38. What follows is part of a selection rich in the highest values, with near analogues and random picks from the rest.

The target in the assay is T1, SIX1 homeodomain (reference allele) (human, UniProt Q15475 108-198).
T1 sequence: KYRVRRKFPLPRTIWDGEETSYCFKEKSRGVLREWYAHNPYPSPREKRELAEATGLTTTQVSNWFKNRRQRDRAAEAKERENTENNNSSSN
The assay is described as follows: universal protein binding microarray; Universal all-10-mer PBM (8x60K, AMADID 030236), 300 nM GST-tagged protein, Alexa Fluor 488 anti-GST; buffer, salt, pH and temperature not stated (as in Berger); high values mean tight binding. Conditions: protein: ivt; tags: N-terminal GST; dsDNA, one strand shown. The gist of the method: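 Homeodomains fused to GST were made by in vitro transcription/translation and measured by anti-GST western blot with a recombinant GST standard curve. At 300 nM final concentration, they were applied in duplicate to universal 'all 10-mer' protein binding microarrays (8×60K format).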
Take CGATCTGC: the binding signal came out at 0.209 ± 0.00856 E-score. AGGTGAGA: the binding signal amounted to 0.159 ± 0.0138 E-score. For CTGTGATA, the binding signal was found to be 0.39 ± 0.0381 E-score. On to TATCGGCA, for which the binding signal is 0.244 ± 0.0173 E-score. To CGATAGCA belongs 0.206 ± 0.0373 E-score; to AAGGATAC, 0.405 ± 0.0292 E-score. To CCCGATCG belongs 0.323 ± 0.0723 E-score. To ATATAGGG belongs 0.229 ± 0.0134 E-score. Regarding GATCGCAA, the binding signal was 0.242 ± 0.0198 E-score.

Turning to ATCCGTAG, the binding signal stood at 0.225 ± 0.00492 E-score. To GATATTCA belongs 0.232 ± 0.0803 E-score. Regarding ACGATCCC, the binding signal was 0.337 ± 0.0613 E-score.

Consider CGTATTCA, for which the binding signal is 0.265 ± 0.0108 E-score. The value for ACACCTCA was 0.24 ± 0.0368 E-score.

On to GATATGGC, for which the binding signal turned out to be 0.418 ± 0.0102 E-score.

Consider TACGATAA, for which the binding signal is 0.175 ± 0.0264 E-score.

As to ATCCTGAC, the binding signal came out at 0.228 ± 0.00948 E-score. GATATCCC: the binding signal was 0.487 ± 0.00837 E-score. Consider AGGATCCC, for which the binding signal amounted to 0.379 ± 0.00668 E-score. The value for GATACCCA was 0.4758 ± 0.00303 E-score; that for GGGGTCAA was 0.151 ± 0.00175 E-score. ATATCAGC: the binding signal is 0.404 ± 0.0329 E-score.

Regarding ATCTGCCC, the binding signal came out at 0.182 ± 0.0131 E-score. The value for CAACACCC was 0.24 ± 0.00973 E-score; that for AAGCCGGA was 0.159 ± 0.0672 E-score. The value for AGATAGTG was 0.152 ± 0.0589 E-score. In the case of GATTAGAA, the binding signal came out at 0.184 ± 0.0514 E-score.

On to ATCCCGCC, for which the binding signal is 0.27 ± 0.00284 E-score. The value for ACAATACC was 0.318 ± 0.028 E-score; that for GCTTATCC was 0.304 ± 0.0229 E-score. To GCTACCCC belongs 0.158 ± 0.092 E-score; to CGGATAAG, 0.187 ± 0.0213 E-score; to CAGATATA, 0.263 ± 0.0342 E-score. On to AATATCGG, for which the binding signal was 0.312 ± 0.0183 E-score. To GATACCCC belongs 0.4957 ± 0.00126 E-score; to AGGATACG, 0.386 ± 0.0183 E-score. As for ACAATACG, the binding signal is 0.25 ± 0.0363 E-score. As for ATCGCATC, the binding signal was determined as 0.3271 ± 0.00246 E-score. With ATACCATG, the binding signal was 0.362 ± 0.0283 E-score. The value for GATGATGA was 0.189 ± 0.0213 E-score. Consider GATCATGC, for which the binding signal turned out to be 0.242 ± 0.0641 E-score. The value for AGGGGGGA was 0.206 ± 0.028 E-score; that for CCATATAG was 0.211 ± 0.0217 E-score; that for CAAGGATA was 0.342 ± 0.00822 E-score. The value for AGTGTATC was 0.43 ± 0.00296 E-score; that for TATTGAGA was 0.237 ± 0.0198 E-score. The value for AGTGATAC was 0.489 ± 0.00626 E-score; that for ATGATCTG was 0.355 ± 0.0221 E-score. With ATATGGAC, the binding signal amounted to 0.173 ± 0.0129 E-score. On to GTGATACA, for which the binding signal is 0.444 ± 0.0156 E-score. Regarding GCTGAGAC, the binding signal is 0.214 ± 0.0303 E-score. To GACTGATC belongs 0.272 ± 0.0144 E-score; to CTCCAGGA, 0.161 ± 0.0145 E-score; to GCATATAC, 0.227 ± 0.0131 E-score.

ACACCGGG: the binding signal was 0.301 ± 0.000651 E-score. For AATAGTAT, the binding signal stood at 0.251 ± 0.0966 E-score. The value for ACCGGAGA was 0.201 ± 0.00786 E-score; that for ATGATAAT was 0.168 ± 0.0146 E-score. The value for GGGGTAGA was 0.158 ± 0.0407 E-score; that for AGACGGCA was 0.197 ± 0.0126 E-score; that for AGGGGGTA was 0.294 ± 0.0383 E-score. Regarding CCGAAACC, the binding signal amounted to 0.185 ± 0.0211 E-score. Take ACCGACAC: the binding signal is 0.2857 ± 0.000453 E-score. To ATACTTAG belongs 0.205 ± 0.0528 E-score. To ACAGGATA belongs 0.236 ± 0.0392 E-score; to AGTATCGG, 0.4293 ± 0.0041 E-score. As to GGATAAAA, the binding signal was found to be 0.166 ± 0.106 E-score. To GAATACCC belongs 0.368 ± 0.0333 E-score; to ATCCTCAC, 0.234 ± 0.0503 E-score; to GTATCCCA, 0.388 ± 0.0324 E-score. CCATATCA: the binding signal was 0.472 ± 0.0124 E-score. The value for CGTGTCAG was 0.202 ± 0.0504 E-score; that for CGTATTAC was 0.26 ± 0.0203 E-score; that for ATTATCAA was 0.165 ± 0.0524 E-score. The value for GGCAGATA was 0.216 ± 0.0469 E-score.

In the case of ATATGTCA, the binding signal was 0.166 ± 0.0885 E-score. The value for CCGGATAC was 0.4414 ± 0.00339 E-score.

Regarding TATTCTCA, the binding signal was determined as 0.19 ± 0.0783 E-score.

Turning to ATATACCA, the binding signal was 0.326 ± 0.0157 E-score. Turning to GGATTGTA, the binding signal stood at 0.162 ± 0.0146 E-score. For TATCATCA, the binding signal was 0.412 ± 0.0218 E-score.

Consider AGTATTGA, for which the binding signal is 0.193 ± 0.0395 E-score. Consider ATACCTAG, for which the binding signal came out at 0.392 ± 0.0316 E-score. To CCAGGGTA belongs 0.221 ± 0.0174 E-score; to ATTATAGC, 0.176 ± 0.0442 E-score. The value for AGATAACG was 0.191 ± 0.042 E-score.

Take TCAGCTCA: the binding signal was found to be 0.162 ± 0.0286 E-score. To CGAGATCG belongs 0.207 ± 0.0304 E-score; to AGAGATAC, 0.38 ± 0.00418 E-score.
